For five compounds, normalized growth results are on record in PubChem BioAssay AID1159580 (chemical genetic matrix, 2015).

A short description of this assay: chemical genetic growth profiling, strain panel (AID 1159580).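 Further: tested at 20 µM; growth read once vehicle control cultures reached saturation at 30 °C; 1 = growth at the plate median or of vehicle wells.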 The note with it: S. cerevisiae deletion strains, growth OD.
The mark [1] stands for this setting: locus YAL040C, strain CLN3, stronger effect = lower value.
The mark [2] stands for this setting: locus YCL061C, strain MRC1 (second series), stronger effect = lower value.
Where [3] appears, read: locus YDR363W, strain ESC2, stronger effect = lower value.
[4] abbreviates: locus YER002W, strain NOP16, stronger effect = lower value.
Where [5] appears, read: locus YGR229C, strain SMI1, stronger effect = lower value.
Where [6] appears, read: locus YMR307W, strain GAS1, stronger effect = lower value.
Setting [7] is: locus YNL175C, strain NOP13, stronger effect = lower value.
[8] abbreviates: locus YNL197C, strain WHI3, stronger effect = lower value.
The mark [9] stands for this setting: locus YNL224C, strain SQS1, stronger effect = lower value.
[10] abbreviates: locus YOR083W, strain WHI5 (second series), stronger effect = lower value.
Where [11] appears, read: locus YPL055C, strain LGE1, stronger effect = lower value.
Where [12] appears, read: locus YPL241C, strain CIN2, stronger effect = lower value.
Setting [13] is: locus YDR150W, strain NUM1, stronger effect = lower value.
Setting [14] is: locus YJR075W, strain HOC1, stronger effect = lower value.
[15] abbreviates: locus YMR263W, strain SAP30, stronger effect = lower value.

Among all 5,500 compounds or so, about 2,000 (36%) were called active. Inconclusive results (about 18%) are left out. This is one part of the list. Values without a mark were called inactive. No stated cut-off is given here; in the data, active means normalized growth mostly below about 0.91 (no sharp cut-off); inconclusive means no clear call, values can overlap the other calls; inactive means mostly above about 0.92.

Turning to `CCOC(=O)c1ncn2c1[C@@H]1CCCN1C(=O)c1cc(OC)ccc1-2`, the normalized growth was 0.938 under setting [1]; 1.01 under setting [2]; 1 under setting [3]; 1.01 under setting [4]; 1.05 under setting [5]; 0.981 under setting [6]. The normalized growth runs as follows: under setting [7], 1.04; under setting [8], 1.03; under setting [9], 1.01; (locus YNL322C, strain KRE1, stronger effect = lower value) 1.02; under setting [10], 1.04; under setting [11], 1.05. Besides, the normalized growth under setting [12] was 1.01.

For the compound `CCCN(CCC)[C@@H]1CCc2c(F)ccc(O)c2C1`, the normalized growth is 1.01 (locus YAL013W, strain DEP1, stronger effect = lower value); 1.01 under setting [1]; 1.01 under setting [2]; 0.983 under setting [13]; 1.01 under setting [3]; 1 under setting [4]. Besides, the normalized growth under setting [14] was 1.02; the normalized growth under setting [15] is 1.01; the normalized growth under setting [6] was 1; the normalized growth under setting [8] was 0.992; the normalized growth under setting [9] was 0.999; the normalized growth under setting [10] is 1.01. Also, the normalized growth was 1.01 under setting [11] and 1 under setting [12].

Regarding `CCCN(CCC)[C@H]1CCc2c(F)ccc(O)c2C1`, the normalized growth was 1 under setting [2]; 1.01 under setting [3]; 0.998 under setting [4]; 1.02 under setting [5]; 1.01 under setting [14]; 0.993 under setting [6]. Moreover, the normalized growth (locus YNL128W, strain TEP1, stronger effect = lower value) was 0.428 (active); the normalized growth under setting [8] is 0.979; the normalized growth under setting [9] is 0.995; the normalized growth under setting [10] was 1.01; the normalized growth under setting [12] is 1.

As for `CCCN(CCC)[C@@H]1CCc2cccc(O)c2C1`, the normalized growth is, setting by setting: under setting [1], 1.04; under setting [2], 0.995; under setting [13], 0.989; under setting [3], 0.997; under setting [4], 0.977; (locus YGR078C, strain PAC10, stronger effect = lower value) 0.981. In addition, the normalized growth is 1.07 under setting [5]; 1.02 under setting [14]; 1 under setting [15]; 1.03 under setting [6]; 0.953 (locus YNL153C, strain GIM3, stronger effect = lower value); 0.998 under setting [7]. For the same compound, the normalized growth under setting [8] was 0.974; the normalized growth under setting [9] was 1; the normalized growth under setting [10] was 1.01; the normalized growth under setting [11] was 1.01; the normalized growth under setting [12] is 1.

As for `CN(C)CC(=O)OC[C@@H](O)[C@@H](O)[C@H](O)[C@@H](O)C(=O)O`, the normalized growth reads like this: (locus YHR030C, strain SLT2, stronger effect = lower value) 0.956; (locus YHR079C, strain IRE1, stronger effect = lower value) 0.944; (locus YJL095W, strain BCK1, stronger effect = lower value) 0.954; (locus YJR066W, strain TOR1, stronger effect = lower value) 0.924; (locus YLR113W, strain HOG1, stronger effect = lower value) 0.956; (locus YNL183C, strain NPR1, stronger effect = lower value) 0.896. Besides, the normalized growth was 0.964 (locus YOR231W, strain MKK1, stronger effect = lower value) and 0.969 (locus YPL256C, strain CLN2, stronger effect = lower value).
